High-throughput results: PubChem BioAssay, several laboratories
This is a sample that favours compounds with a hit; in the whole collection about 2.2% have one here.
Exocytosis inh: lytic granule exocytosis inhibition; inhibition, % at 10 µM; TALL-104 LAMP-1 surface exposure, flow cytometry; cells stimulated with thapsigargin and PMA; 0.66% of 360,000 active;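 active = inhibition above about 55%, limit read from the data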
V-ATPase pH: yeast V-ATPase proton transport regulation by pHLuorin. 0.37% of 350,000 active. response, % at 10 µM. AID 504577. S. cerevisiae, pHLuorin cytosolic pH fluorescence; in the data active = response mostly above about 7.3%, no sharp cut-off; inactive = mostly below about 5.4%; note: actives read high
VLA-4 inh: inhibition in a human VLA-4 binding assay; VLA-4 expressing cells, ligand binding flow cytometry; inhibition, % (about 7 µM as worked out from the volumes in the protocol); 0.2% of 330,000 active; in the data active = inhibition above about 50%
JMJD2C inh: inhibitors of human GASC-1 (JMJD2C) demethylase; Q9H3R0; GST-JMJD2C(1-420) H3K9me3 demethylation, DELFIA europium; inhibition, % at 2.35 µM; 0.069% of 330,000 active;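 active = more than half of a compound's replicate wells show inhibition beyond 50%, single wells judged on their own value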;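 note: signal counts dimethyl H3K9 product captured on neutravidin plate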
HTR2A ag: agonists of mouse serotonin 5-HT2A receptor (HTR2A) | activation, % at 7.6 µM | CHO-K1 mHTR2A beta-arrestin complementation, luminescence; percent of 30 µM serotonin response | 0.66% of 360,000 active | AID 624169;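 active = activation above a run cutoff, the mean activation of all tested compounds plus 3 SD, cut at about 14% in these data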
MEX-5 binding: C. elegans MEX-5 TCR-2 RNA binding activity; Q9XUB2; MEX-5/FITC-TCR2 RNA binding, fluorescence polarization; hits give low values; activity score (negative = inhibition of binding), % at 10 µM; 0.38% of 300,000 active; AID 1832;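 active = inhibition past about -25% in most replicates, and total fluorescence under double the plate's negative control median, limit read from the data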
MOR ag counter: OPRM1 agonism in mouse HTR2A counterscreen; 5.3% of 2,300 active; AID 624380; activation, % at 9.3 µM; shares compounds with HTR2A ag; U2OS OPRM1 beta-arrestin PathHunter, luminescence; DMSO 0%, DAMGO 9.3 µM 100%;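 active = mean activation above the mean of DMSO-only wells plus 3 SD, cut at about 0.5% in these data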
HTR2A ag conf: mouse HTR2A agonism confirmed; AID 624381; shares compounds with HTR2A ag; activation, % at 7.6 µM; CHO-K1 PathHunter beta-arrestin recruitment, luminescence; DMSO 0%, 30 µM serotonin 100%; 19% of 2,300 active;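 active = mean activation across triplicates above the hit threshold derived in the original primary screen, cut at about 15% in these data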
Hits are given with their value; n = inactive; u = inconclusive; x = no result given.

SMILES	Exocytosis inh	V-ATPase pH	VLA-4 inh	JMJD2C inh	HTR2A ag	MEX-5 binding	MOR ag counter	HTR2A ag conf
Cc1ccc(NC(=O)C2C3CCC(O3)C2C(=O)O)c(Br)c1 (stereo not given)	n	n	n	n	n	n	x	x
COc1cc(NC(=O)c2c(F)c(F)c(OC)c(F)c2F)ccc1NC(=O)c1cccs1	n	n	n	n	16.2	n	n	n
COCC1CCN(C(=O)c2cc(COc3cc(C)c(Cl)c(C)c3)on2)C1 (stereo not given)	n	n	n	n	n	n	x	x
CC(C)CN(Cc1cc(=O)oc2cc(-c3ccccc3)c(O)cc12)CC(C)C	n	n	n	n	16	n	2.3	22
CC(=O)Nc1ccc(S(=O)(=O)N2CCN(C(=O)c3ncoc3-c3ccccc3)CC2)cc1	n	n	x	n	n	n	x	x
CCOC(=O)C1CCN(Cc2cnc(Oc3ccc(C(C)(C)C)cc3)s2)CC1	n	n	n	n	19	n	n	39
CSc1nnc(Cc2cc(=O)[nH]c(=O)[nH]2)n1-c1cccc(C)c1	n	n	n	n	n	n	x	x
CC1CN(CC(O)COC(c2ccc(Cl)cc2)c2ccc(Cl)cc2)CC(C)O1 (stereo not given)	n	n	n	n	n	n	x	x
COc1ccccc1CC(=O)Nc1ccc(NC(=O)c2cccs2)cc1	n	n	n	n	n	n	x	x
COc1cc2c(cc1OC)CN(C(=O)C(C)(C)C)CC2	n	n	n	u	16.8	n	n	n
Cc1cc(CNC(=O)c2cccc(OC3CCN(S(=O)(=O)N(C)C)CC3)c2)on1	n	n	n	n	15.3	n	n	n
CCn1c(CNC(=O)c2ccco2)nnc1SCC(=O)Nc1cc(C)c(C)cc1Br	n	n	n	n	15	n	1.0	n
CSc1cccc(NS(=O)(=O)c2cn(C)cn2)c1	n	n	n	n	17	n	n	n
O=C(NC1CCCCC1)C(C1CC1)n1c(=O)c(-c2ccccc2)nc2ccccc21 (stereo not given)	n	x	x	x	n	x	x	x
Cc1ccnc(NS(=O)(=O)c2ccccc2)n1	n	n	n	n	n	n	x	x
CCn1c(SC(C)C(=O)Nc2nccs2)nnc1-c1ccncc1 (stereo not given)	n	n	n	n	n	n	x	x
O=S(=O)(Nc1cccnc1)c1cccc(C(F)(F)F)c1	n	n	n	n	n	n	x	x
C#CCN(Cc1ccco1)C(=O)c1ccc(OC2CCN(Cc3ccccn3)CC2)cc1	n	n	n	n	n	n	x	x
Cc1cc(C)cc(OCC(O)CN2CCN(C(=O)c3ccco3)CC2)c1 (stereo not given)	n	n	n	n	n	n	x	x
CSCCC(=O)N1CC[C@@H](N2CCN(c3ccccc3F)CC2)[C@H](O)C1	n	n	n	n	15	n	n	45
COc1ccc2oc(C(=O)OCC(=O)N(CCC#N)c3ccccc3)c(C)c2c1	n	n	n	n	n	n	x	x
NC(=S)NN=C1C=CCCC1	n	n	x	x	19	x	n	n
O=C1Nc2ccccc2/C1=C/c1ccc([N+](=O)[O-])cc1	n	n	n	n	27.9	n	1.0	n
COc1ccc(Nc2cc(C)c3ccc(O)cc3n2)cc1	n	n	n	n	n	n	x	x
COc1cccc(C(=O)Nc2nnc(S(=O)(=O)N(C)Cc3ccccc3)s2)c1	n	n	n	n	22	n	n	n
SMILES	Exocytosis inh	V-ATPase pH	VLA-4 inh	JMJD2C inh	HTR2A ag	MEX-5 binding	MOR ag counter	HTR2A ag conf
Cc1cc(C)c(NC(=O)CNC(=O)c2cc(C3CC3)nn2-c2ccccc2)c(C)c1	n	n	n	n	n	x	x	x
Cc1ccsc1/C=N/NC(=O)CNC(=O)c1ccco1	n	n	n	n	n	n	x	x
Cc1ccc(C)c2[nH]c(=O)c(CCNC(=O)c3ccco3)cc12	n	n	n	n	19	n	n	n
COc1ccc(-c2cc(C(=O)Nc3ccc(NC(C)=O)cc3)[nH]n2)c(C)c1	n	x	x	x	20.8	x	n	n
COc1ccc(CN(C)C(=O)c2ccc(NS(=O)(=O)c3ccc(C)c([N+](=O)[O-])c3)cc2)c(OC)c1OC	n	n	n	n	18.5	n	n	n
Cc1ccc2cc(CCNC(=O)C(C)C)c(=O)[nH]c2c1C	n	n	n	n	16	n	n	n
